Reference: PubChem BioAssay (NCATS)
Where “and” joins values, the source holds several entries; their conditions need not be identical. Identical values can stand only once. Inconclusive results are not listed. A call without a number means that no potency is given here. Calls of active or inactive are those of the source. Calls come from the whole dose curve; as a rule, active = well fitted curve in the direction sought with a large enough effect; inconclusive = small, poorly fitted or top-dose-only effect, or another doubt; inactive = no such curve, though single readings can be large; an effect the other way counts as inactive or inconclusive.

Assays:
[1] = qHTS of pediatric cancer cell lines to identify multiple opportunities for drug repurposing: Primary screen for A673 cells (AID 1347092); note: nearly all actives have a fitted effect of over 45% in size; note: potency is the fitted concentration of half-maximal effect
Summary of the method: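 A673 cells (500-1,000 cells/well in growth media) were pre-incubated 5 h at 37 degrees C, then exposed to compounds for 48 h. Viability was read as CellTiter-Glo luminescence; concentration-response curves came directly from the primary screen.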

[2] = qHTS of pediatric cancer cell lines to identify multiple opportunities for drug repurposing: Primary screen for SK-N-MC cells (AID 1347093); note: potency is the fitted concentration of half-maximal effect
Summary of the method: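 Metabolically active cells were quantified by ATP-dependent luminescence (CellTiter-Glo, 15 min at room temperature) following 48 h treatment. Cells had been plated at 500-1,000 per well and settled for 5 h beforehand.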

[3] = qHTS of pediatric cancer cell lines to identify multiple opportunities for drug repurposing: Primary screen for NB-EBc1 cells (AID 1347095)
Summary of the method: (§1)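 Plated cells (500-1,000 per well, growth media) were allowed to settle for 5 hours, treated with compound dilutions for 48 hours, then lysed with CellTiter-Glo for 15 min at room temperature before luminescence reading.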

[4] = qHTS of pediatric cancer cell lines to identify multiple opportunities for drug repurposing: Primary screen for U-2 OS cells (AID 1347096); note: nearly all actives have a fitted effect of over 50% in size
Summary of the method: (§2)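 Cells (500-1,000/well) in growth media were settled 5 h at 37 degrees C, then given compounds for 48 h. Viability was read as CellTiter-Glo luminescence. Primary runs used MIPE at 11 points (0.78 nM-46 µM) and NPC at 8 points (0.59 nM-46 µM); follow-ups used 11 points.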

[5] = qHTS of pediatric cancer cell lines to identify multiple opportunities for drug repurposing: Primary screen for Saos-2 cells (AID 1347097); note: nearly all actives have a fitted effect of over 40% in size
Summary of the method: as §1

[6] = qHTS of pediatric cancer cell lines to identify multiple opportunities for drug repurposing: Primary screen for SK-N-SH cells (AID 1347098); note: nearly all actives have a fitted effect of over 65% in size; note: potency is the fitted concentration of half-maximal effect
Summary of the method: (§3)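 Cells (500-1,000/well) rested 5 h, then received compounds for 48 h; metabolically active cells were measured by CellTiter-Glo luminescence. Final concentrations spanned up to 46 µM (MIPE, 11-point) or 0.59 nM-46 µM (NPC, 8-point) in primary screens, 11-point in follow-ups.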

[7] = qHTS of pediatric cancer cell lines to identify multiple opportunities for drug repurposing: Primary screen for NB1643 cells (AID 1347099); note: nearly all actives have a fitted effect of over 50% in size; note: potency is the fitted concentration of half-maximal effect
Summary of the method: as §1

[8] = qHTS of pediatric cancer cell lines to identify multiple opportunities for drug repurposing: Primary screen for LAN-5 cells (AID 1347100); note: potency is the fitted concentration of half-maximal effect
Summary of the method: as §2

[9] = qHTS of pediatric cancer cell lines to identify multiple opportunities for drug repurposing: Primary screen for BT-12 cells (AID 1347101); note: nearly all actives have a fitted effect of over 25% in size; note: potency is the fitted concentration of half-maximal effect
Summary of the method: as §3

[10] = qHTS of pediatric cancer cell lines to identify multiple opportunities for drug repurposing: Primary screen for Rh18 cells (AID 1347102); note: nearly all actives have a fitted effect of over 65% in size; note: potency is the fitted concentration of half-maximal effect
Summary of the method: as §2

[11] = qHTS of pediatric cancer cell lines to identify multiple opportunities for drug repurposing: Primary screen for OHS-50 cells (AID 1347103); note: nearly all actives have a fitted effect of over 40% in size; note: potency is the fitted concentration of half-maximal effect
Summary of the method: as §3

[12] = qHTS of pediatric cancer cell lines to identify multiple opportunities for drug repurposing: Primary screen for RD cells (AID 1347104); note: nearly all actives have a fitted effect of over 55% in size; note: potency is the fitted concentration of half-maximal effect
Summary of the method: as §1

[13] = qHTS of pediatric cancer cell lines to identify multiple opportunities for drug repurposing: Primary screen for MG 63 (6-TG R) cells (AID 1347105); note: nearly all actives have a fitted effect of over 50% in size
Summary of the method: as §1

[14] = qHTS of pediatric cancer cell lines to identify multiple opportunities for drug repurposing: Primary screen for Rh30 cells (AID 1347107); note: series mostly up to about 46 µM; nearly all actives have a fitted effect of over 75% in size
Summary of the method: as §2

[15] = qHTS of pediatric cancer cell lines to identify multiple opportunities for drug repurposing: Primary screen for Rh41 cells (AID 1347108); note: nearly all actives have a fitted effect of over 70% in size; note: potency is the fitted concentration of half-maximal effect
Summary of the method: as §1

[16] = qHTS of pediatric cancer cell lines to identify multiple opportunities for drug repurposing: Primary screen for BT-37 cells (AID 1347094); note: potency is the fitted concentration of half-maximal effect
Summary of the method: as §1

[17] = qHTS of pediatric cancer cell lines to identify multiple opportunities for drug repurposing: Primary screen for control Hh wild type fibroblast cells (AID 1347106);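 note: series mostly up to about 46 µM; a drop in luminescence marks cytotoxicity and a rise apparent proliferation; nearly all actives have a fitted effect of over 55% in size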
Summary of the method: as §2

[18] = qHTS of pediatric cancer cell lines to identify multiple opportunities for drug repurposing: Confirmatory screen for NB1643 cells (AID 1347109); note: nearly all actives have a fitted effect of over 45% in size
Summary of the method: as §2

[19] = qHTS of pediatric cancer cell lines to identify multiple opportunities for drug repurposing: Confirmatory screen for A673 cells (AID 1347110); note: nearly all actives have a fitted effect of over 65% in size
Summary of the method: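 A673 cells seeded at 500-1,000 cells/well, rested 5 h, then dosed; primary MIPE 11-point (0.78 nM to 46 µM), NPC (0.59 nM to 46 µM); confirmatory 11-point. CellTiter-Glo luminescence after 48 h.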

Compound | Potency [1] | Potency [2] | Potency [3] | Potency [4] | Potency [5] | Potency [6] | Potency [7] | Potency [8] | Potency [9] | Potency [10] | Potency [11] | Potency [12] | Potency [13] | outcome [14] | Potency [15] | Potency [16] | Potency [17] | Potency [18] | Potency [19]
Nc1c2c(nc3ccccc13)CCCC2 | inactive | inactive | inactive | inactive | inactive | inactive | inactive | inactive | inactive | inactive | inactive | inactive | inactive | inactive | inactive | – | – | – | –
CN(C)C(=O)C(CCN1CCC(O)(c2ccc(Cl)cc2)CC1)(c1ccccc1)c1ccccc1 | 18.7 µM (active) | 18.7 µM (active) | inactive | inactive | inactive | 24.1 µM (active) and 15.4 µM (active) | 26.6 µM (active) | 18.7 µM (active) | 19.3 µM (active) and 21.9 µM (active) | 20.9 µM (active) | 21.7 µM (active) and 19.5 µM (active) | 26.4 µM (active) and 26.6 µM (active) | – | – | 18.7 µM (active) and 16.8 µM (active) | 24.3 µM (active) | – | – | –
CCC1(C)CC(=O)NC1=O (configuration not stated) | inactive | inactive | inactive | inactive | inactive | inactive | – | inactive | inactive | inactive | inactive | inactive | inactive | inactive | inactive | – | inactive | – | –
CC1(C)O[C@H]2CC(=O)OC[C@]23[C@H]2CC[C@@]4(C)[C@H](c5ccoc5)OC(=O)[C@H]5O[C@]54[C@]2(C)C(=O)C[C@@H]13 | inactive | inactive | inactive | inactive | inactive | inactive | – | inactive | inactive | inactive | inactive | inactive | inactive | inactive | inactive | – | inactive | – | –
COc1ccc(CCN(C)CCCC(C#N)(c2ccc(OC)c(OC)c2)C(C)C)cc1OC (configuration not stated) | inactive | inactive | inactive | inactive | inactive | inactive | – | inactive | inactive | inactive | inactive | inactive | inactive | inactive | inactive | – | inactive | – | –
NS(=O)(=O)c1cc2c(cc1Cl)NCNS2(=O)=O | inactive | inactive | inactive | inactive | inactive | inactive | – | inactive | inactive | inactive | inactive | inactive | inactive | inactive | inactive | – | inactive | – | –
COc1cc2nc(N(C)CCCNC(=O)C3CCCO3)nc(N)c2cc1OC (configuration not stated) | inactive | inactive | inactive | inactive | inactive | inactive | – | inactive | inactive | inactive | inactive | inactive | inactive | inactive | inactive | inactive | inactive | – | –
Nc1ccn([C@H]2CC[C@@H](CO)O2)c(=O)n1 | inactive | 18.7 µM (active) and 21.1 µM (active) | inactive | inactive | inactive | inactive | inactive | inactive | inactive | inactive | inactive | inactive | inactive | inactive | inactive | – | inactive | – | –
OCCN1CCN(CCCN2c3ccccc3Sc3ccc(C(F)(F)F)cc32)CC1 | 18.7 µM (active) | 2.09 µM (active) | – | inactive | – | 21.5 µM (active) and 19.4 µM (active) | – | – | 27.3 µM (active) | – | 24.3 µM (active) and 27.6 µM (active) | 18.7 µM (active) | – | inactive | inactive | 13.7 µM (active) | inactive | – | –
Cn1ccc2cc3c(cc21)CCN3C(=O)Nc1cccnc1 | 11.8 µM (active) | inactive | inactive | inactive | inactive | – | – | inactive | inactive | inactive | inactive | inactive | inactive | inactive | inactive | – | – | – | –
Nc1nnc(-c2cccc(Cl)c2Cl)c(N)n1 | inactive | – | inactive | inactive | inactive | inactive | inactive | inactive | inactive | inactive | inactive | inactive | inactive | inactive | inactive | inactive | inactive | – | –
CS(=O)(=O)Nc1ccc([N+](=O)[O-])cc1Oc1ccccc1 | inactive | 23.5 µM (active) | inactive | inactive | inactive | inactive | – | – | inactive | inactive | inactive | inactive | inactive | inactive | inactive | – | inactive | inactive | inactive
